Source: PubChem BioAssay (NCI)
About 83,000 compounds went through this panel and 20% of them were active in at least one assay; those are over-represented in the sample as a whole.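 Plates (96-well) were seeded with cells, treated with compound at one concentration, and incubated for 48 hours before percent growth was determined.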 Values without a mark were called inactive. Calls of active or inactive are those of the source. How the source made its calls: active means growth percent below 10; inactive means the rest.

Key:
Experiment in all cases: NCI-60 one-dose screen, 48 h (100 = growth as untreated, 0 = no growth, -100 = all killed)
Conditions in all cases: 10 µM unless noted
EKVX NSCLC = test system: EKVX NSCLC
SN12C renal = test system: SN12C renal
UO-31 renal = test system: UO-31 renal
TK-10 renal = test system: TK-10 renal
ACHN renal = test system: ACHN renal
CAKI-1 renal = test system: CAKI-1 renal
CCRF-CEM leukemia = test system: CCRF-CEM leukemia
MOLT-4 leukemia = test system: MOLT-4 leukemia
SR leukemia = test system: SR leukemia
RPMI-8226 leukemia = test system: RPMI-8226 leukemia
OVCAR-8 ovarian = test system: OVCAR-8 ovarian
OVCAR-5 ovarian = test system: OVCAR-5 ovarian
OVCAR-4 ovarian = test system: OVCAR-4 ovarian
SK-OV-3 ovarian = test system: SK-OV-3 ovarian
IGROV1 ovarian = test system: IGROV1 ovarian
OVCAR-3 ovarian = test system: OVCAR-3 ovarian
HS 578T breast = test system: HS 578T breast
NCI/ADR-RES ovarian = test system: NCI/ADR-RES ovarian
T-47D breast = test system: T-47D breast
A498 renal = test system: A498 renal

Row | Compound | growth (EKVX NSCLC) [%] | growth (SN12C renal) [%] | growth (UO-31 renal) | growth (TK-10 renal) [%] | growth (ACHN renal) | growth (CAKI-1 renal) [%] | growth (CCRF-CEM leukemia) | growth (MOLT-4 leukemia) | growth (SR leukemia) | growth (RPMI-8226 leukemia) | growth (OVCAR-8 ovarian) | growth (OVCAR-5 ovarian) | growth (OVCAR-4 ovarian) [%] | growth (SK-OV-3 ovarian) [%] | growth (IGROV1 ovarian) [%] | growth (OVCAR-3 ovarian) | growth (HS 578T breast) | growth (NCI/ADR-RES ovarian) | growth (T-47D breast) [%] | growth (A498 renal) [%]
1 | COc1ccc(/C=C2\SC(=Nc3cc(C)on3)NC2=O)cc1 | 89.7 | 100 | 85.5% | 106 | 106% | 96.6 | 101% | 100% | 98.9% | 98.2% | 102% | 97.6% | 109 | 113 | 99.2 | 116% | 96.9% | 98.6% | 104 | 
2 | CN1CCc2c(sc3ncnc(N/N=C/c4ccc(Cl)c(Cl)c4)c23)C1 | 60.8 | 81.2 | 29.7% | 137 | -84.7% (active) | 10.6 | 8.1% (active) | 26.6% | -22.8% (active) | 41.4% | 31.8% | 71.4% | 20.9 | 28.3 | 73.2 | 71.5% | 78.5% | 29.6% | 90.4 | 
3 | CCCC(=O)NC(c1ccc(N(CC)CC)cc1)c1cc(C)c2cccnc2c1O (configuration not stated) | 19.2 | 26.6 | 3.42% (active) | 31.6 | 10.7% | 18.7 | 6.15% (active) | 8.44% (active) | 5.57% (active) | 22.6% | 20.5% | 58% | 40.3 | 42 | 14.1 | 18.6% | 50% | 6.31% (active) | 26.3 | 
4 | O=C(CSc1nnc(-c2ccc3nc(-c4ccc(Cl)cc4)[nH]c3c2)o1)Nc1ccc(C(=O)/C=C/c2ccc(Cl)cc2)cc1 | 93.8 | 84.9 | 75.3% | 129 | 98.1% | 83.6 |  | 77.8% | 49.7% | 4.95% (active) | 97.1% | 108% | 101 | 110 | 85.5 | 121% | 89% | 105% | 87.1 | 90.1
5 | Cn1ccnc1C(=O)/C=C/c1ccc(NC(=O)Nc2ccc(F)cc2)cc1 | 39.3 | 53.8 | 56.6% | 106 | 49.5% | 55.1 | 12.6% | 11.6% | 3.97% (active) | 13.2% | 15.8% | 57.7% | 76.2 | 52.8 | 43.1 | 56.5% | 17.6% | 43.8% | 42.8 | 
6 | Nc1c(C(=O)c2ccc(Br)cc2)oc2nc(-c3cnccn3)cc(-c3cccs3)c12 | 102 | 97.9 | 87.1% | 172 | 103% | 95.2 | 100% | 95% | 91.7% | 99.8% | 103% | 112% | 96.3 | 98.6 | 97.4 | 108% | 101% | 102% | 91.4 | 
7 | CCCC(=O)NC(c1cccc(N(C)C)c1)c1cc(C)c2cccnc2c1O (configuration not stated) | 73.8 | 78.2 | 31.9% | 84.9 | 38.2% | 48.3 | 24.1% | 22.9% | 21.7% | 63.8% | 44% | 87.4% | 53.1 | 56.5 | 40 | 8.33% (active) | 71.4% | 22.6% | 56.6 | 
8 | CC(=NNc1ncnc2ccccc12)c1ccc(S(C)(=O)=O)cc1 | 91.1 | 97.2 | 73.1% | 152 | 103% | 89.4 | 99.9% | 100% | 100% | 98.6% | 98.2% | 111% | 122 | 102 | 96.5 | 118% | 95.3% | 103% | 103 | 
9 | O=C(Oc1ccc2ccc(=O)oc2c1)c1ccc(Cl)cc1 | 99.2 | 98.7 | 86.7% | 125 | 106% | 98.5 | 103% | 106% | 96.6% | 109% | 105% | 110% | 119 | 109 | 104 | 118% | 103% | 101% | 105 | 
10 | Cn1ccnc1C(=O)/C=C/c1ccc(NC(=O)Nc2ccccc2)cc1 | 16.5 | 45.6 | 40.7% | 85.9 | 26.8% | 31.9 | 7.34% (active) | 4.35% (active) | -3.08% (active) | 8.95% (active) | -1.17% (active) | 14.8% | 42.7 | 13.3 | 19.2 | 6.45% (active) | 5.48% (active) | 22.2% | 15.7 | 
11 | NS(=O)(=O)c1cccc(Nc2nc(SCC(=O)c3ccc(Cl)cc3)nc3ccccc23)c1 | 77.4 | 63.4 | 84.2% | 123 | 77.6% | 62.3 |  | 82.8% | 59.2% | 65.4% |  | 116% | 22.5 | 103 | 76.3 | 85.8% | 43.5% | 91.1% | 63.3 | 85.2
12 | COc1ccc(N/N=C/c2c(-c3ccc(S(C)(=O)=O)cc3)nc3ccccn23)cc1 | 69.2 | 49.8 | 30.2% | 57.3 | 32.2% | 20.3 |  | 18.6% | 57.1% | 32.2% | 49.1% | 67.4% | 42.1 | 62.2 | 51.9 |  | 62.4% | 34% | 26.2 | 35.6
13 | COC(=O)C1CCCN(S(=O)(=O)/N=C2\NC(=O)NC2=C(Cl)Cl)C1 (configuration not stated) | 104 | 102 | 92.2% | 74.6 | 109% | 102 | 58% | 96.3% | 28.6% | 0.297% (active) | 105% | 130% | 119 | 106 | 107 | 122% | 110% | 111% | 68.2 | 
14 | O=C(N/N=C/c1cccs1)c1[nH]c2ccc(Br)cc2c1-c1ccccc1 | 42.2 | 45.7 | 49.4% | 121 | 28.5% | 25.7 | 8.56% (active) | 11.5% | 6.19% (active) | 3.64% (active) | 3.38% (active) | 46.1% | 72.2 | 36 | 18 | 21.5% | 27.2% | 17.8% | 68.4 | 
15 | Cc1cc2nc3c4cc(Cl)ccc4n(CC(=O)NCCN(C)C)c3nc2cc1C | 73.8 | 79.8 | -83.6% (active) | 161 | -47.4% (active) | 53.9 | -14.5% (active) | -19.4% (active) | -38% (active) | -27.3% (active) | 55.9% | -16.7% (active) | 95.7 | 106 | 56.2 | 96.7% | 71.9% | 55.4% | 82 | 
16 | O=C(N/N=C/c1ccc([N+](=O)[O-])o1)c1[nH]c2ccc(Br)cc2c1-c1ccccc1 | 39.2 | 21.9 | 30.9% | 78.7 | 16.1% | 20.3 | 7.85% (active) | 5.69% (active) | 6.28% (active) | 0.483% (active) | -5.13% (active) | 35.7% | 38.2 | 30.4 | 15.6 | 21.9% | 8.44% (active) | 18.7% | 53.9 | 
